BoNT-A LC inh2: inhibitors of Botulinum neurotoxin A light chain protease. multiplex microsphere protease substrate cleavage, flow cytometry. inhibition, % at 10 µM. hit rate 0.17% among 360,000. AID 588499
Anthrax LF prot: blocks Bacillus anthracis lethal factor protease; multiplex microsphere protease cleavage assay, LF; inhibition, % at 10 µM; hit rate 0.12% among 360,000; AID 588501
BoNT-F LC inh: blocks Botulinum neurotoxin F light chain protease; Multiplex microsphere protease cleavage assay, flow cytometry; inhibition, % at 10 µM; hit rate 0.22% among 360,000; in the data active means inhibition above about 35%, passing the limit was not always enough; inconclusive means no clear call, values can overlap the other calls
SSB-PriA inh: K. pneumoniae PriA-SSBct interaction inhibition; AID 1272365; inhibition, % at 33 µM; hit rate 0.6% among 430,000; AlphaScreen SSBct-PriA binding, biotinylated peptide; in the data active means inhibition mostly above about 37%, no sharp cut-off; inactive means mostly below about 20%
Autofluor counter: compound fluorescence in toxin protease inhibitor counterscreen | compound autofluorescence counterscreen, microsphere flow cytometry; hits give high values | fluorescence intensity (concentration not given with the values) | hit rate 3.1% among 360,000 | AID 624483; in the data active means fluorescence intensity above about 16000; inconclusive means no clear call, values can overlap the other calls
Hits are given with their value; 0 = inactive; ? = inconclusive; - = no result shown. The list is not random: actives were taken first. Their share in the collection is about 3.1%. Unless noted, no stated cut-off is given here; in the data, active means inhibition above about 30%; inconclusive means no clear call, values can overlap the other calls; inactive means below that.

SMILES	BoNT-A LC inh2	Anthrax LF prot	BoNT-F LC inh	SSB-PriA inh	Autofluor counter
O=C(CSc1nnc2scc(-c3ccc(Cl)cc3)n12)NCc1ccc2c(c1)OCO2	0	0	0	0	24173
CCOc1ccc(NC(=O)CSc2nccn2C)cc1	0	0	0	0	0
CCNc1ccc(Br)cc(C(=O)/C=C/c2ccc(Cl)cc2Cl)c1=O	?	43.3	0	0	17500
CC(=NNC(=O)CSCc1ccccc1Br)c1cccc([N+](=O)[O-])c1	-	-	-	0	-
O=C(c1ccccc1C(F)(F)F)N1CCN(c2ccc(-c3ccccn3)nn2)CC1	-	-	-	150.0	-
COc1ccc(NC(=O)C[C@@H]2Nc3ccccc3NC2=O)cc1Cl	-	-	-	0	-
O=C(Nc1ccccc1NC(=O)c1ccco1)c1ccco1	0	0	0	0	22408
CN(CCc1ccccn1)C(=O)Nc1ccc(Cl)cc1	0	0	0	0	17188
COCCCNC(=O)c1ccc2c(=O)n(CC3CCCO3)c(=S)[nH]c2c1 (stereo unspecified)	0	0	0	0	16266
Cc1ccc(Nc2ncccc2C(=O)NCc2cccs2)c(C)c1	?	0	0	0	21631
Cc1ccc(C(=O)NCCn2ncc3c(=O)n(Cc4cccc(Cl)c4)cnc32)cc1C	-	-	-	0	-
CC(NC(=O)COc1cccc(Cl)c1)c1ccccc1 (stereo unspecified)	-	-	-	0	-
Cc1cc(N)nc(Nc2ccc(Br)c(C)c2)n1	-	-	-	0	-
Nc1cc(=O)[nH]c(=O)n1-c1cccc(F)c1	0	0	0	0	0
Cc1ccccc1OCCSc1nnc(-c2ccncc2)n1C	0	0	0	0	19279
Cc1cc(C(=O)Nc2cc(C(F)(F)F)ccc2N2CCOCC2)no1	0	0	0	0	0
CCc1ccc(C(=O)c2oc3nc(C)cc(C)c3c2N)cc1	0	0	0	0	20259
c1ccc(-c2nccc(-c3ccco3)n2)nc1	0	0	0	72	0
COc1ccccc1N1CCN(C(=O)CSc2nccn3nc(-c4ccc(Cl)cc4)cc23)CC1	-	-	-	0	-
Cc1nc(-n2cccc2)sc1C(=O)OCc1cc(-c2ccccc2F)on1	-	-	-	0	-
Nc1ccc(C#Cc2ccccc2)cc1	?	0	0	0	20219
COc1cc(C(=O)OCc2nc3ccccc3s2)cc(OC)c1OC	-	-	-	0	-
CCOC(=O)c1sc(NC(=O)C2CCCCN2S(=O)(=O)c2cccs2)cc1C (stereo unspecified)	-	-	-	0	-
Clc1ccc(CSc2cn(Cc3ccccc3Cl)c3ccccc23)cc1Cl	-	-	-	0	-
COCCn1c(=O)[nH]c2cc(C(=O)N3CCN(c4ccccc4OC)CC3)ccc2c1=O	0	0	0	0	0
SMILES	BoNT-A LC inh2	Anthrax LF prot	BoNT-F LC inh	SSB-PriA inh	Autofluor counter
C#CCONC(=O)c1cc(OCC(F)(F)F)ccc1OCC(F)(F)F	0	0	0	0	22449
COc1ccc(C2=NO[C@@H]3C(=O)N(c4c(C)cccc4C)C(=O)[C@H]23)cc1OC	?	0	0	0	22305
Cc1ccc(NC(=O)CSc2nc3ccccc3c3nc4ccccc4n23)cc1	0	0	0	0	19179
O=c1c2c3c(sc2nc2n1CCCC2)CCCC3	0	0	0	0	0
COCCn1c(=S)[nH]c2cc(C(=O)NCc3ccccc3)ccc2c1=O	0	0	0	-	0
Cc1ccc(C(=O)NN2C(=O)/C(=C/c3cn(C)c4ccccc34)SC2=S)cc1	43	0	0	0	0
COc1cccc(C2=Nc3ccccc3N=C(SCC(=O)Nc3cccc(C)c3)C2)c1	-	-	-	0	-
O=C(CSCc1ccccc1)N1CC(c2nc(-c3cccs3)no2)C1	-	-	-	0	-
COc1ccc(CCNS(=O)(=O)c2ccc3c(c2)CCN3C(=O)C2CC2)cc1OC	0	0	0	0	0
O=C1CCC(C(=O)OCC(=O)N2N=C3/C(=C/c4ccccc4)CCCC3C2c2ccccc2)N1 (stereo unspecified)	?	0	0	0	20500
COc1ccc(S(=O)(=O)c2cnc(SCC(=O)NCCC3=CCCCC3)[nH]c2=O)cc1Cl	-	-	-	0	-
O=c1cccnn1CCNS(=O)(=O)c1ccc(Cl)cc1	-	-	-	0	-
CCOC(=O)N1CCN(C(=O)COc2ccc(S(=O)(=O)Nc3ccc(OCC)cc3)cc2)CC1	?	0	0	0	17078
COc1cc(OC)cc(C(=O)Nc2cccc(C(C)=O)c2)c1	0	0	0	0	22501
OC(CNCc1ccccc1)Cn1ccc2ccccc21 (stereo unspecified)	0	0	0	0	0
CC(C)C(C)(C#N)NC(=O)CSc1nc(C2CCCCC2)n(-c2ccccc2)n1 (stereo unspecified)	0	0	37.5	0	0
COc1ccc(-n2c(C)nc3cc(C(=O)NCCN4CCOCC4)ccc32)cc1	?	0	0	0	23270
C=CCn1c(O)c(C(CC)=NCc2cccnc2)c(=O)[nH]c1=O	-	-	-	0	-
O=C(CNC(=O)c1ccco1)OCc1c(F)cccc1Cl	?	0	0	0	20975
O=C(O)c1ccc(S(=O)(=O)N2CCC(c3nc(-c4ccccc4Cl)no3)CC2)cc1	?	0	0	0	23179
Cc1c(C(=O)N(CC(C)C)c2c(N)n(Cc3ccccc3)c(=O)[nH]c2=O)sc2nc3n(c(=O)c12)CCC3	0	32	0	0	?
COC(=O)CN[C@@H](c1ccc(Cl)cc1)c1ccccc1N	-	-	-	0	-
CCS(=O)(=O)c1ccccc1C(=O)N1CCC(c2nc3ccccc3s2)CC1	-	-	-	0	-
COc1cc(-c2nnc3c(=O)n(Cc4ccc(Cl)cc4)ccn23)cc(OC)c1OC	-	-	-	0	-
Cn1nnnc1SCc1c(F)cccc1F	0	0	0	0	21178
SMILES	BoNT-A LC inh2	Anthrax LF prot	BoNT-F LC inh	SSB-PriA inh	Autofluor counter
COC(=O)c1cn(N(C)c2ncc(C(F)(F)F)cc2Cl)c(=O)c2ccccc12	0	0	0	0	0
O=C(c1cccn2c(=O)c3ccccc3nc12)N1CCC2(CC1)OCCO2	0	0	0	0	22328
COc1ccccc1CNC(=O)CSc1nc(-c2ccccc2)cn1N	0	0	0	0	0
O=C/C(=C\Nc1ccccn1)c1nc2ccccc2o1	?	0	0	0	17474
CCOCCCNS(=O)(=O)c1ccccc1	0	0	0	0	20142
Nc1nc(SCCO)[nH]c(=O)c1NC(=O)c1ccco1	0	0	0	0	19769
CC(CCc1ccc2c(c1)OCO2)=NN=C1NC(=O)CC(C(=O)Nc2ccc(Cl)cc2)S1 (stereo unspecified)	-	-	-	0	-
O=C(CCCn1c(=S)[nH]c2ccc(Br)cc2c1=O)N1CCN(c2ccccn2)CC1	0	0	0	0	16819
O=C(CSc1nnc2scc(-c3ccccc3)n12)NCc1ccc2c(c1)OCO2	0	0	0	0	0
Cc1ccc(-c2nnn(CC(=O)N(CC(=O)NCC3CCCO3)c3ccc(F)c(Cl)c3)n2)o1 (stereo unspecified)	0	0	0	0	25388
COc1cccc(C(=O)Nc2cccc(NC(C)=O)c2)c1	0	0	0	0	0
O=C(c1ccccc1Cl)N1CCN(c2ccccn2)CC1	0	0	0	0	0
Cc1nnc(NC(=O)CSc2nnc(-c3ccc(=O)n(C)c3)n2C)s1	-	-	-	0	-
COc1ccccc1N1CCN(C(=O)CNC(=O)c2cn(-c3ccccc3OC)c(=O)c3ccccc23)CC1	0	0	0	0	0
NC(=O)c1nn(-c2ccccc2)c(=O)cc1O	0	0	0	0	22915
COc1ccc(NC(=O)c2csc(Nc3ccc(OC(F)F)cc3)n2)c(OC)c1	-	-	-	0	-
